Experimental data: PubChem BioAssay (NCATS)
Results filed as inconclusive are left out. The source made the active and inactive calls. Calls come from the whole dose curve; as a rule, active = well fitted curve in the direction sought with a large enough effect; inconclusive = small, poorly fitted or top-dose-only effect, or another doubt; inactive = no such curve, though single readings can be large; an effect the other way counts as inactive or inconclusive.

How the values were obtained:
[1] = Cell Viability - LYMP2-005 (AID 967); note: series mostly up to about 92 µM
In short: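 qHTS viability screen in LYMP2-005 cells: 24 h at 37 C with compound, ATP luminescence via CellTiter-Glo, AC50 from Hill curves.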

[2] = Cell Viability - LYMP2-009 (AID 968); note: series mostly up to about 92 µM; nearly all actives have a fitted effect of over 55% in size
[3] = Cell Viability - LYMP2-011 (AID 969);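 note: cells exposed to compound for 24 hours; nearly all actives have a fitted effect of over 60% in size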
In short: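 Luminescent ATP read-out (CellTiter-Glo, 30 min RT) after 24 hr compound exposure at 37 C in human lymphoblastoid cells, 2500 cells/well. Decreasing ATP indicates cytotoxicity; AC50 from standard Hill fit.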

[4] = Cell Viability - LYMP2-013 (AID 970); note: series mostly up to about 92 µM; nearly all actives have a fitted effect of over 55% in size
In short: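 CellTiter-Glo luminescence (cellular ATP) read after 30 min at RT. Cells: human lymphoblastoid line, 2500/well, 24 hr compound exposure at 37 C. Tetraoctylammonium bromide positive control; AC50 via standard Hill fit of qHTS titrations.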

[5] = Cell Viability - LYMP2-015 (AID 971); note: nearly all actives have a fitted effect of over 55% in size
In short: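 qHTS cytotoxicity: 2500 cells/well, 5 hr 37 C, compound 24 hr 37 C, CellTiter-Glo 30 min RT, luminescence. Loss of ATP = toxicity; AC50 via standard Hill fit.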

[6] = Cell Viability - LYMP2-017 (AID 972);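 note: series mostly up to about 92 µM; cells exposed to compound for 24 hours at 37 °C; nearly all actives have a fitted effect of over 55% in size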
In short: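 Luminescent ATP read-out (CellTiter-Glo, 30 min RT) reports viable cell number. Cells: human lymphoblastoid line, 2500 per well, 5 hr preincubation, 24 hr compound exposure at 37 C. AC50 is derived from qHTS concentration-response data using the standard Hill model.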

[7] = Cell Viability - LYMP2-019 (AID 973); note: nearly all actives have a fitted effect of over 55% in size
In short: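 qHTS, 1536-well; 2500 cells/well; 5 hr pre-incubation, 24 hr compound exposure, 37 C; CellTiter-Glo added, 30 min RT; luminescence read; AC50 via standard Hill equation.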

[8] = Cell Viability - LYMP2-021 (AID 974)
In short: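 ATP luminescence (CellTiter-Glo, 30 min RT) after 24 h compound exposure at 37 C; 2500 human lymphoblastoid cells/well, 5 h settle beforehand. Cytotoxicity = concentration-dependent ATP drop, AC50 by Hill fit.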

[9] = Cell Viability - LYMP2-023 (AID 975)
In short: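 CellTiter-Glo luminescence after 30 min at room temperature; decrease in intracellular ATP reflects toxicity. Cells: human lymphoblastoid line, 2500/well, 24 hr compound exposure at 37 C. AC50 fitted to standard Hill equation from concentration-response.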

[10] = Cell Viability - LYMP2-025 (AID 976); note: series mostly up to about 92 µM
In short: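 CellTiter-Glo luminescence (cellular ATP) after 24 h compound exposure at 37 C; LYMP2-025 human lymphoblastoid cells, 2500/well, complete medium. Tetraoctylammonium bromide positive control. AC50 by Hill equation fit of qHTS concentration-response.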

Measured: Potency

CN(C)CCCCl
not listed: [10]
inactive: all other assays above

CNC(=O)c1ccccc1
not listed: [9] | [10]
inactive: all other assays above

C=CCCCC
not listed: [9] | [10]
inactive: all other assays above

O=[N+]([O-])c1ccc(Cl)cc1Cl
not listed: [10]
inactive: all other assays above

NC(=O)CCCCC(N)=O
not listed: [10]
inactive: all other assays above

Nc1ccccc1[N+](=O)[O-]
inactive: all assays above

CCCC(Cl)CCCC(Cl)CCC(Cl)CCC(Cl)CCC(Cl)CCCC(Cl)CCC (stereo not drawn)
inactive: all assays above

COCCOC(=O)c1ccccc1C(=O)OCCOC
not listed: [9] | [10]
inactive: all other assays above

CC(C)C=O
inactive: all assays above

Cc1nc2ccc(Cl)cc2[nH]1
inactive: all assays above

CCN(C(=O)N(CC)c1ccccc1)c1ccccc1
inactive: all assays above

COc1cccc(N)c1
inactive: all assays above

BrC(Br)C(Br)Br
not listed: [10]
inactive: all other assays above

CC(=O)c1ccc([N+](=O)[O-])cc1
not listed: [10]
inactive: all other assays above

C=C(C)C(=O)OCCCCCCCCCC
not listed: [10]
inactive: all other assays above

O=C(O)CNC(=O)c1ccc(CO)o1
inactive: all assays above

Nc1cc(Cl)c(N)c(Cl)c1
not listed: [10]
inactive: all other assays above

CCC(O)C(C)(C)C (stereo not drawn)
not listed: [10]
inactive: all other assays above

C=C(C)C(=O)OCCCCCC
not listed: [10]
inactive: all other assays above

NC(=O)c1cccc([N+](=O)[O-])c1
inactive: all assays above

O=C(O)c1ccccc1[N+](=O)[O-]
inactive: all assays above

CCN(CC)c1cccc(O)c1
not listed: [10]
inactive: all other assays above

Cc1cccc(C(=O)O)c1[N+](=O)[O-]
not listed: [10]
inactive: all other assays above

CCCCCNCCCCC
not listed: [9] | [10]
inactive: all other assays above

Cc1ccc(C(C)(C)C)cc1
not listed: [10]
inactive: all other assays above

Nc1c(Cl)cc(Cl)cc1Cl
inactive: all assays above

O=P(O)(OCc1ccccc1)OCc1ccccc1
inactive: all assays above

O=C1NC(=O)c2cc([N+](=O)[O-])ccc21
inactive: all assays above

O=[N+]([O-])c1ccc(NCCO)c(OCCO)c1
inactive: all assays above

CC(C)CCOC(=O)/C=C/c1ccccc1
not listed: [10]
inactive: all other assays above

O=C(O)c1ccc(Cl)cc1Cl
not listed: [10]
inactive: all other assays above

Cc1c(N)cccc1[N+](=O)[O-]
inactive: all assays above

O=CNc1ccccc1
not listed: [10]
inactive: all other assays above

Nc1cccc2c(=O)[nH][nH]c(=O)c12
not listed: [10]
inactive: all other assays above

C=CCCCCCC
inactive: all assays above

CC(=O)OC(C)C
inactive: all assays above

CCCCCCO
not listed: [10]
inactive: all other assays above

Nc1ccccc1S(=O)(=O)O
inactive: all assays above

CNc1ccc([N+](=O)[O-])cc1
not listed: [9] | [10]
inactive: all other assays above

CCC(C)(C)C
inactive: all assays above

CCCCOCCOCCSC#N
inactive: all assays above

O=Cc1cccc(Br)c1
inactive: all assays above

O=C(O[C@@H](C(=O)O)[C@@H](OC(=O)c1ccccc1)C(=O)O)c1ccccc1
inactive: all assays above

CCc1ccccc1O
inactive: all assays above

CC(C)N=C=NC(C)C
inactive: all assays above

c1ccc(Oc2ccccc2)cc1
inactive: all assays above

CCCC=O
inactive: all assays above

Cc1cccc(C)c1
inactive: all assays above

COC(=O)CCC(=O)OC
inactive: all assays above

c1ccc(Nc2ccccc2)cc1
inactive: all assays above

CSc1ccc(C=O)cc1
inactive: all assays above

CCCCC(CC)CNCC(CC)CCCC (stereo not drawn)
inactive: all assays above

N#CC1(O)CCCCC1
inactive: all assays above

c1ccc2c(c1)ccc1ncccc12
inactive: all assays above

CC(=O)OCc1ccco1
inactive: all assays above

Cc1ccco1
inactive: all assays above

C=C(C)C(=O)OC
inactive: all assays above

Cc1cc(C)cc(N)c1
inactive: all assays above
